In PubChem BioAssay (EPA / NIEHS) one finds outcome and AC50 data, which are given here for 16 molecules.

Assay [1] addresses Nuclear receptor subfamily 1 group I member 2 (Homo sapiens) (UniProt O75469). In words: NVS_NR_hPXR: NovaScreen (NVS) Nuclear Receptor Binding Assay for human Pregnane X Receptor (PXR) (AID 2283365).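 Note: a drop in FRET signal versus DMSO baseline means the compound binds.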 In outline:
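Binding was measured by time-resolved fluorescence resonance energy transfer after a 2 h exposure of extracted human PXR protein without cells. Compounds were first tested at 25 uM in duplicate, with concentration series for actives; DMSO defined baseline.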

Assay [2] deals with mouse Estrogen Receptor alpha (Era), Esr1 (gene 13982) (UniProt P19785). In words: NVS_NR_mERa: NovaScreen (NVS) Nuclear Receptor Binding Assay for mouse Estrogen Receptor alpha (Era) (AID 2283378).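 Note: hit means loss of bound radioligand signal relative to DMSO.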 In outline:
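Test chemicals competed against a specific radioligand for binding to cell-free mouse Era. Duplicate wells at 25 uM were read 18 hours later by filter-based radiodetection, with loss of signal against DMSO scored as activity.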

Assay [3] has as its target Estrogen receptor beta (Homo sapiens) (UniProt Q92731). In words: OT_ER_ERbERb_1440: Odyssey Thera (OT) 24-hour HEK293T Protein-Complementation Assay for Estrogen Receptor-beta/-beta Homodimer (AID 2283380).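 Note: scored as signal increase over DMSO baseline for both agonists and antagonists.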 A digest of the protocol: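 HEK293T cells stably expressing ER beta LBD (aa 310-547) homodimer fragment-complementation reporter, dosed 24 h. Cells formaldehyde-fixed, Draq5-stained; gain in nuclear (agonist) or nuclear plus cytoplasmic (antagonist) fluorescence versus DMSO read by laser scanning cytometry.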

Assay [4] concerns the target Estrogen receptor (Homo sapiens) (UniProt P03372). The assay can be described thus: OT_ERa_GFPERaERE_0480: Odyssey Thera (OT) 8-hour HeLa Transcription Induction Assay for Estrogen Receptor (AID 2283381; active = hit-call score of the fitted dose curve at least 0.9, where 1 is the maximum; inactive = score below 0.9). A digest of the protocol:
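HeLa cells dosed with compound and imaged by fluorescence microscopy at 8 h; GFP induction from an ERE reporter quantified by high-content image analysis and fitted as gain of signal against DMSO baseline.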

The target is the same in assay [5]. The assay can be described thus: OT_ERa_GFPERaERE_0120: Odyssey Thera (OT) 2-hour HeLa Transcription Induction Assay for Estrogen Receptor (AID 2283382). In outline: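 HeLa cells were dosed with test chemical and read 2 hours later for GFP-ERα/ERE-linked fluorescent protein induction by fluorescence microscopy. Gain-of-signal was fitted relative to DMSO baseline, quantified by high content image analysis.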

Assay [6] addresses Retinoic acid receptor RXR-alpha (Homo sapiens) (UniProt P19793). In words: OT_NURR1_NURR1RXRa_0480: Odyssey Thera (OT) 8-hour HEK293T Protein Complementation Assay for Nurr1/retinoid X receptor (RXR) (AID 2283385). In outline: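 HEK293T cells expressing Nurr1 and RXRα fused to reporter fragments were dosed with compound for 8 hours. Complex formation was read as fluorescence intensity and analysed as gain of signal against DMSO as baseline.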

Assay [7] shares this target. The assay can be described thus: OT_NURR1_NURR1RXRa_1440: Odyssey Thera (OT) 24-hour HEK293T Protein Complementation Assay for Nurr1/retinoid X receptor (RXR) (AID 2283386). In outline: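 HEK293T cells were dosed with compound and read 24 h later by fluorescence intensity in a protein-fragment complementation format, where Nurr1–RXRα interaction reconstitutes a split reporter. Activity was fitted as gain of signal relative to DMSO baseline.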

Another assay concerns the target PGR (gene 5241) (UniProt P06401). In words: NVS_NR_hPR: NovaScreen (NVS) Nuclear Receptor Binding Assay for human Progestron Receptor (PR) (AID 2283360).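 Note: active means loss of bound radioligand signal versus DMSO baseline.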 A digest of the protocol: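 T47D lysate; tritiated or iodinated radioligand; scintillation count at 18 h. DMSO = negative control/baseline. Primary: 25 uM, duplicate. Secondary: concentration series for actives.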

The target of assay [8] is human Peroxisome Proliferator-activated Receptor alpha (PPARa), PPARA (gene 5465) (UniProt Q07869). The assay can be described thus: NVS_NR_hPPARa: NovaScreen (NVS) Nuclear Receptor Binding Assay for human Peroxisome Proliferator-activated Receptor alpha (PPARa) (AID 2283359).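 Note: activity means loss of TR-FRET signal versus DMSO baseline.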 A digest of the protocol:
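Cell-free TR-FRET binding assay with extracted PPARα protein, read 1 h after dosing. Primary screen in duplicate at 25 uM, with actives retested in concentration series. Loss of signal versus DMSO.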

Assay [9] concerns the target Retinoic acid receptor alpha (Homo sapiens) (UniProt P10276). The assay can be described thus: NVS_NR_hRAR_Antagonist: NovaScreen (NVS) Nuclear Receptor Binding Assay for human Retinoic Acid Alpha Receptor Antagonism (RAR) (AID 2283358). In outline:
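Cell-free TR-FRET binding assay with extracted human RARalpha in antagonist mode, read 2 h after dosing. Loss of signal was fitted relative to DMSO; the primary screen used 25 uM in duplicate, with concentration series on follow-up.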

Assay [10] has the same target. The assay can be described thus: NVS_NR_hRARa_Agonist: NovaScreen (NVS) Nuclear Receptor Binding Assay for human Retinoic Acid Alpha Receptor Agonism (RAR) (AID 2283361). In outline: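 Cell-free TR-FRET binding readout with extracted receptor protein, read 2 hours after dosing; gain-of-signal fitted relative to DMSO. Screened in duplicate at 25 uM, actives then run in concentration-response.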

Assay [11] addresses guinea pig Sigma Receptor, Non-selective Binding, SIGMAR1 (gene 100135589) (UniProt Q60492). The assay can be described thus: NVS_OR_gSIGMA_NonSelective: NovaScreen (NVS) Nuclear Receptor Binding Assay for guinea pig Sigma Receptor, Non-selective Binding (AID 2283367). In outline:
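Radioligand displacement on guinea pig brain membranes, read by filter-based scintillation counting 1 h after dosing. Loss of signal versus DMSO; initial duplicate single-point screen at 25 uM, actives followed in concentration series.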

The subject of assay [12] is guinea pig Dopamine Transporter (DAT), gene 100714898. The assay can be described thus: NVS_TR_gDAT: NovaScreen (NVS) Transporter Assay for guinea pig Dopamine Transporter (DAT) (AID 2283369).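 Note: active compounds lower bound radioligand signal relative to DMSO.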 A digest of the protocol: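 Test chemicals were incubated 2 h with guinea pig striatal membranes and a radioligand; bound label was separated by filtration and counted. Screening ran at 25 uM, followed by concentration-response testing to a 50 uM maximum.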

For assay [13], the target named is human Dopamine Transporter (DAT), SLC6A3 (gene 6531) (UniProt Q01959). In words: NVS_TR_hDAT: NovaScreen (NVS) Transporter Assay for human Dopamine Transporter (DAT) (AID 2283374).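 Note: activity means loss of bound radioligand signal relative to DMSO.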 A digest of the protocol:
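Cell-free radioligand displacement binding at human DAT, 1 h after dosing, with filtration and scintillation counting. Primary screen in duplicate at 25 uM, actives then in concentration series. Loss of bound signal versus DMSO scored.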

The target of assay [14] is human Norepinephrine Transporter (NET), SLC6A2 (gene 6530) (UniProt P23975). The assay can be described thus: NVS_TR_hNET: NovaScreen (NVS) Transporter Assay for human Norepinephrine Transporter (NET) (AID 2283377).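 Note: displacement of radioligand from human NET seen as loss of scintillation signal.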 A digest of the protocol: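 Cell-free radioligand binding using CHO-derived membrane protein expressing human NET, read by filter scintillation counting 1 h after dosing; loss of signal vs DMSO. Initial duplicate screen at 25 uM, actives retested in concentration series.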

For assay [15], the target named is Agonist Androgen Response Element (ARE), AR (gene 367) (UniProt P10275). The assay can be described thus: OT_AR_ARELUC_AG_1440: Odyssey Thera (OT) 24-hour CHO-K1 Luciferase Assay for Agonist Androgen Response Element (ARE) (AID 2283379). A digest of the protocol:
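CHO-K1 cells carrying an ARE-driven luciferase reporter were exposed to compounds for 24 h. Luminescence was then read after adding a D-luciferin/ATP mix, and activity was scored as a gain in signal over DMSO vehicle.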

The target in assay [16] is human Thyroid Receptor Alpha (TRa), THRA (gene 7067) (UniProt P10827). In words: NVS_NR_hTRa_Antagonist: NovaScreen (NVS) Nuclear Receptor Binding Assay for human Thyroid Receptor Alpha Antagonism (TRa) (AID 2283362).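 Note: activity is loss of signal relative to DMSO baseline.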 A digest of the protocol: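 Chemicals were first screened in duplicate at 25 uM, then actives were retested in concentration series. Binding to the extracted receptor was measured 1 h after dosing by AlphaLISA chemiluminescence, with decreased signal versus DMSO scored as activity.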
human Thyroid Receptor Alpha (TRa), THRA (gene 7067), sequence (P10827 whole entry, looked up): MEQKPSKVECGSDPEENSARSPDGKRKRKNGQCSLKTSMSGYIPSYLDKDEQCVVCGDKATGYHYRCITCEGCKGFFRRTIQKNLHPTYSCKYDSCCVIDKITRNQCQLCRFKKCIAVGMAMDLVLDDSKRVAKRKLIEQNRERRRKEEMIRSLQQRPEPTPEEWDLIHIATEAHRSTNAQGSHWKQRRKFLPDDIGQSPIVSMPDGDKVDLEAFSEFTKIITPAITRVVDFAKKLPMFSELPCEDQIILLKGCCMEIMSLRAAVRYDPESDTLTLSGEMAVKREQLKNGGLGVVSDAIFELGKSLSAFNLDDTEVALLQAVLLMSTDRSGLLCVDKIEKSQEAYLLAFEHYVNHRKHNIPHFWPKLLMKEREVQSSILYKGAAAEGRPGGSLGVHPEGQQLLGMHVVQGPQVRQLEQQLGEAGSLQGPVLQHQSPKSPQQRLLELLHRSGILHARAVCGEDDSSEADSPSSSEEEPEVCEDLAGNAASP

Records with an inconclusive call do not appear. Activity calls are given as the source filed them. Rule for the calls, unless noted: active = hit-call score of the fitted dose curve at least 0.9, where 1 is the maximum; inconclusive = response in the unintended direction; inactive = score below 0.9.

Estrogen receptor beta (Homo sapiens), sequence (Q92731 whole entry, looked up, the tested form may be a part): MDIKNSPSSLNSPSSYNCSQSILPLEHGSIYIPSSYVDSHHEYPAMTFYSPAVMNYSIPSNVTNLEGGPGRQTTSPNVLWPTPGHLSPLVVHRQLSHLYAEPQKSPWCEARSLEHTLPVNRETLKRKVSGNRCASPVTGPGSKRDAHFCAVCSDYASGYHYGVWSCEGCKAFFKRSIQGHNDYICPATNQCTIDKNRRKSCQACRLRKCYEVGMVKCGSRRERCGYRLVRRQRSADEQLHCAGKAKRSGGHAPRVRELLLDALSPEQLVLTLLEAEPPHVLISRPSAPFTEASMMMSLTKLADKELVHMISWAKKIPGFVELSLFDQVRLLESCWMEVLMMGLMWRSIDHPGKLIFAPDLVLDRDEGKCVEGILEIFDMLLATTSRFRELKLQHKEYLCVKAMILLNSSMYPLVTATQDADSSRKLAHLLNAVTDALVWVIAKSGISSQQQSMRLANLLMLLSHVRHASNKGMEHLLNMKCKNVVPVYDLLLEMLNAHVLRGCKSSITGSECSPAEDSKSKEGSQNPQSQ
Estrogen receptor (Homo sapiens), sequence (P03372 whole entry, looked up): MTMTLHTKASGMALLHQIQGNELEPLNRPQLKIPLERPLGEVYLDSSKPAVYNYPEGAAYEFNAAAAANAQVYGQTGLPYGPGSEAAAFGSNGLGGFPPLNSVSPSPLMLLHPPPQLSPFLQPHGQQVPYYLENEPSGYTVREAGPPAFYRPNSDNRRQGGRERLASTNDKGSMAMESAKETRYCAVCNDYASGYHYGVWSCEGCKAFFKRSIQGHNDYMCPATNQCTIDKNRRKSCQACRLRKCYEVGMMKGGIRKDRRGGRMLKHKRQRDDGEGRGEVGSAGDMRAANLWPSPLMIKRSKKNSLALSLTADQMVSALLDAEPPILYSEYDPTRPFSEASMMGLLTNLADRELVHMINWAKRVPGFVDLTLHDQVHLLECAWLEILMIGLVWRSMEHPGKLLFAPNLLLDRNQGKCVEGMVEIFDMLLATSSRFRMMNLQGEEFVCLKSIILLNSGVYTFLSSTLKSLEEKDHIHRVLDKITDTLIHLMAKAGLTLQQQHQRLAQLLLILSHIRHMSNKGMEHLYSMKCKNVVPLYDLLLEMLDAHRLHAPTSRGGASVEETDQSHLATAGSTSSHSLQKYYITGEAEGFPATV
human Peroxisome Proliferator-activated Receptor alpha (PPARa), PPARA (gene 5465), sequence (Q07869 whole entry, looked up): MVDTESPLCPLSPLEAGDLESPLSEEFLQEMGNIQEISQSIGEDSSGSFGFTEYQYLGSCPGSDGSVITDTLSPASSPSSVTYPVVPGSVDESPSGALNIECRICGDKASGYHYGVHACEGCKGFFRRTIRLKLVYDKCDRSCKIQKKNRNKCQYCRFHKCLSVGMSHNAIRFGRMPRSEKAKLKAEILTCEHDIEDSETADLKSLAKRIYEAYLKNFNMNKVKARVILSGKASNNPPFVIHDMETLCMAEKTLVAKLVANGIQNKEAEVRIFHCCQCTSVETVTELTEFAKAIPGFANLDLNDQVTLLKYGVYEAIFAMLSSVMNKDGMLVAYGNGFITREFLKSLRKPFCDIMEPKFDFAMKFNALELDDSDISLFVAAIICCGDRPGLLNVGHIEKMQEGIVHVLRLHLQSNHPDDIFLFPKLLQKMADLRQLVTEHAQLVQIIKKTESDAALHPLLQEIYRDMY
mouse Estrogen Receptor alpha (Era), Esr1 (gene 13982), sequence (P19785 whole entry, looked up): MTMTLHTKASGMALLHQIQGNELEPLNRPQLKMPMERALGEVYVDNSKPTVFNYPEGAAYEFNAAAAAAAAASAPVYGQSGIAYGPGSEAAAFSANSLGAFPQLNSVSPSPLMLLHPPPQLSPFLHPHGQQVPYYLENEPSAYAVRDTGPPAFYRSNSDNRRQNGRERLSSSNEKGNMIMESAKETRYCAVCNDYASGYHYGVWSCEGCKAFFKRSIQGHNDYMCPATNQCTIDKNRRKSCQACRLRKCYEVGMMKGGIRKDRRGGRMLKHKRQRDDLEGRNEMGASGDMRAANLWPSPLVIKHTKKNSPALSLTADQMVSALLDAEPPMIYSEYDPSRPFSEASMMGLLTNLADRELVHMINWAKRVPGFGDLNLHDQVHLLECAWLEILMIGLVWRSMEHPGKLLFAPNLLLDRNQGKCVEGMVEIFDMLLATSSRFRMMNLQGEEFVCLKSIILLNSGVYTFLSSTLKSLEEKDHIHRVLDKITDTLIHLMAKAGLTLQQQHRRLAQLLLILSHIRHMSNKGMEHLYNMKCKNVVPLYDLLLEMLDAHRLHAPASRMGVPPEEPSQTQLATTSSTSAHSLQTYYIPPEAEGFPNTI
Nuclear receptor subfamily 1 group I member 2 (Homo sapiens), sequence (O75469 whole entry, looked up): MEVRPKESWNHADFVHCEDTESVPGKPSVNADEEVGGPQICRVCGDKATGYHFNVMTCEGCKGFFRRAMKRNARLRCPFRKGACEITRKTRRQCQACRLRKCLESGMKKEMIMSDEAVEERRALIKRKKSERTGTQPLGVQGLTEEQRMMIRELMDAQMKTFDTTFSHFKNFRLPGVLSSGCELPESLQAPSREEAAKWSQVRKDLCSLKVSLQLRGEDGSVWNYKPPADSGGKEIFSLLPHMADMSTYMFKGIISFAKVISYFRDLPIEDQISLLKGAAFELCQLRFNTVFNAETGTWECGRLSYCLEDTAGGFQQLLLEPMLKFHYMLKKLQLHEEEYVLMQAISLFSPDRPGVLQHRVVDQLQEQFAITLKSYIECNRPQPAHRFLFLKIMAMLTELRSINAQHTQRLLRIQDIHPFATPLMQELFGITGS
Retinoic acid receptor alpha (Homo sapiens), sequence (P10276 whole entry, looked up): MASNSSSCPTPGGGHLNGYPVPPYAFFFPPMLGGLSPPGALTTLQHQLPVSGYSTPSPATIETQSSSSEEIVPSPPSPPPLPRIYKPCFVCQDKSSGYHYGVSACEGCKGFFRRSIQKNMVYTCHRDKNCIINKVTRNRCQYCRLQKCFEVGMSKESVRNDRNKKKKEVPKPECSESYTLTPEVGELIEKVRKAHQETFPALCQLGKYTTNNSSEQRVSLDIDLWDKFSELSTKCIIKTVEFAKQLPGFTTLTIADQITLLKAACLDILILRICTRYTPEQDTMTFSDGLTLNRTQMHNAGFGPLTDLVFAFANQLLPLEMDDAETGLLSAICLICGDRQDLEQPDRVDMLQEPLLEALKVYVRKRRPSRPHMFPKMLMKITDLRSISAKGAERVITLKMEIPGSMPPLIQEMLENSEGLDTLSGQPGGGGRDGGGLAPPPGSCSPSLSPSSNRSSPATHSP
Retinoic acid receptor RXR-alpha (Homo sapiens), sequence (P19793 whole entry, looked up, the tested form may be a part): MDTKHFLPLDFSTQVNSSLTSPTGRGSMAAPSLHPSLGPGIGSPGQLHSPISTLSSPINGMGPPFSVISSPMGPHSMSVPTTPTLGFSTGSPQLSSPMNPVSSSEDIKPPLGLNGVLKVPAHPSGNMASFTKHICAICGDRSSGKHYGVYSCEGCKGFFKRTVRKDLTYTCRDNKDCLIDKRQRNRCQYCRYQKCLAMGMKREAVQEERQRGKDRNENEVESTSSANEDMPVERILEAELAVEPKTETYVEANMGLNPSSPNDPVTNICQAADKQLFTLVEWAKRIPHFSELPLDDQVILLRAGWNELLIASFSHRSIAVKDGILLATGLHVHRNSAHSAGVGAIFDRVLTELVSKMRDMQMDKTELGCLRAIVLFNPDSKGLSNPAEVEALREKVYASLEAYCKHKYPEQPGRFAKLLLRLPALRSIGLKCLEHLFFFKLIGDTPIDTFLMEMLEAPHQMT
Agonist Androgen Response Element (ARE), AR (gene 367), sequence (P10275 whole entry, looked up): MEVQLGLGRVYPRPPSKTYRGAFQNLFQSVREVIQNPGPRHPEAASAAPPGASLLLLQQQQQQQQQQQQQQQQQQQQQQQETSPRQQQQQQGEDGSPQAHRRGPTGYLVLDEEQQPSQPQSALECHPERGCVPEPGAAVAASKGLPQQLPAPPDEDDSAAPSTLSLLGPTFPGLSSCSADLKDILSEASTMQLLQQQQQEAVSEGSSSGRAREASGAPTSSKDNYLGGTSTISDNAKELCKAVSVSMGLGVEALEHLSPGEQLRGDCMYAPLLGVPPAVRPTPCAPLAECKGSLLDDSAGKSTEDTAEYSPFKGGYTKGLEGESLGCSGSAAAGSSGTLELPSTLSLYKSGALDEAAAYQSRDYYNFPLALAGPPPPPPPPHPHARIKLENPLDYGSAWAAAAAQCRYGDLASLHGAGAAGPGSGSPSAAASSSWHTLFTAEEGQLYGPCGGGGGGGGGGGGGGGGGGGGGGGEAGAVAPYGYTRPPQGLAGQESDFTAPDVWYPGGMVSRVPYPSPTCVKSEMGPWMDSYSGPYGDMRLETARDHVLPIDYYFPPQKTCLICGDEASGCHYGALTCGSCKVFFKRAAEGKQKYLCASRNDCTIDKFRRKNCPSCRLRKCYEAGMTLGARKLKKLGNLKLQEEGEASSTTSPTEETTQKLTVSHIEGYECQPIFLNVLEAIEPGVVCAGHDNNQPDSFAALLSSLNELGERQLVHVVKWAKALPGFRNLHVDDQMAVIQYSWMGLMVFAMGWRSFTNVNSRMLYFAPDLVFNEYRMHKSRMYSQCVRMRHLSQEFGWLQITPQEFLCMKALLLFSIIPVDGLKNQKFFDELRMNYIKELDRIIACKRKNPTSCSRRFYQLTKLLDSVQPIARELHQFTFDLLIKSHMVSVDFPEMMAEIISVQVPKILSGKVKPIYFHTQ

For the molecule `CCCCCC(=O)O[C@]1(C(C)=O)CC[C@H]2[C@@H]3CCC4=CC(=O)CC[C@]4(C)[C@H]3CC[C@@]21C`, the molecule was classed as inactive in assay [1], in [2], in assay [4] and in assay [5]. Moreover, the concentration at half-maximal activity (AC50) – broadly, the concentration giving half of the maximal activity seen – in assay [3] was 12.6 µM (active); in [6], 11.9 µM (active); in [7], 26.3 µM (active).
For `C=C1CC[C@H]2O[C@]2(C)CC[C@@H]2[C@@H]1CC2(C)C`, the call with PGR (gene 5241) was inactive.
On to `CCC(C)(C)C1CCC(OC)CC1` (stereo not given), for which the molecule was classed as inactive in assay [1], in [3], in [4], in assay [5] and in assay [6].
On to `CN(C)C`, for which the call in assay [1], in assay [3], in assay [4], in assay [5] and in [6] was inactive.
Take `C1CCCNCC1`: the molecule was classed as inactive in [8], in assay [3], in [4], in [5] and in assay [6].
In the case of `CC(=O)C1=C(C)[C@@H]2C[C@@]3(C1)[C@H](C)CC[C@H]3C2(C)C`, the result in [8], in [4] and in [5] was inactive. In addition, the figures for the AC50 in [3] and in [6] were 12.7 µM (active) and 72.4 µM (active), respectively.
With `CC/C(=C(\c1ccccc1)c1ccc(OCCN(C)C)cc1)c1ccccc1`, the outcome in assay [9], in assay [8], in assay [10] and in assay [1] was inactive. The AC50 is 0.491 µM (active) in [11]; 3.1 µM (active) in assay [12]; 6.98 µM (active) in assay [13]; 3.85 µM (active) in [14]; 11.5 µM (active) in assay [6].
Consider `CCCCCCOc1ccc(O)cc1`, for which the result in [1], in assay [15] and in assay [6] was inactive. For the same molecule, the half-maximal activity concentration (AC50) in [2] is 0.174 µM (active); in [3], 12 µM (active); in assay [4], 88.9 µM (active); in [5] it was 69.5 µM (active).
As to `CC(=O)Nc1cc(S(=O)(=O)O)cc2cc(S(=O)(=O)O)c(N=Nc3ccccc3)c(O)c12`, the results for the AC50 in assay [16] and in assay [6] were 9.8 µM (active) and 22.9 µM (active), respectively. For the same molecule, the molecule was called inactive in [3], in [4] and in assay [5].
For `CC(C)C(=O)c1ccccc1`, the molecule was classed as inactive in assay [1], in assay [3], in [4], in assay [5], in assay [6] and in [7].
For `CCNC(=S)NCC`, the molecule was called inactive in assay [1], in assay [2], in assay [3], in assay [4], in assay [5] and in assay [6]. In addition, the molecule was called inactive in [7].
For the molecule `CN(C)C(=O)Nc1ccccc1`, the outcome in assay [1], in assay [3], in [4], in assay [5] and in [7] was inactive.
Consider `[Cl][Dy]([Cl])[Cl]`, for which the AC50 in assay [12] is 17.4 µM (active).
For `[O-]/[N+](=N\O)c1ccccc1`, the molecule was called inactive in assay [1], in assay [3], in [4] and in assay [5].
As for `CCC(C)(C)C1CCC(=O)CC1`, the molecule was classed as inactive in [1], in [2], in assay [15], in assay [4], in assay [5] and in assay [6]. The molecule was classed as inactive in assay [7].
For `CN1CCc2cccc3c2[C@H]1Cc1ccc(O)c(O)c1-3`, the AC50 is 0.279 µM (active) in assay [8], 0.26 µM (active) in assay [1] and 0.309 µM (active) in assay [2]. The molecule was classed as inactive in [3], in assay [4] and in assay [5].
